Source: PubChem BioAssay AID1159580 (chemical genetic matrix, 2015)
“And” between values parts separate entries of the source, which are not always exact repeats. Equal entries are not always repeated. The campaign covered roughly 5,500 compounds. About 2,000 (36%) were called active. Inconclusive results (about 18%) are left out. Cut-off read from the data, not from the text of the source: active = normalized growth mostly below about 0.91 (no sharp cut-off); inconclusive = no clear call, values can overlap the other calls; inactive = mostly above about 0.92. The list shows a part of the results.

Experiment: chemical genetic growth profiling, strain panel (AID 1159580);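 note: tested at 20 µM; growth read once vehicle control cultures reached saturation at 30 °C; 1 = growth at the plate median or of vehicle wells; lower values mean less growth of the strain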
Conditions: S. cerevisiae deletion strains, growth OD

Measured: normalized growth

ClC1=C(Cl)C2(Cl)C3C(Cl)C=CC3C1(Cl)C2(Cl)Cl (configuration not stated)
active: locus YDR159W, strain sac3, active compounds read low 0.817 | locus YJL129C, strain trk1, active compounds read low 0.854
inactive: locus YAL013W, strain DEP1, active compounds read low 0.999 | locus YAL021C, strain ccr4, active compounds read low 0.99 | locus YAL026C, strain drs2, active compounds read low 0.999 | locus YAL030W, strain snc1, active compounds read low 1.01 | locus YBL061C, strain skt5, active compounds read low 1.01 | locus YBR009C, strain hhf1, active compounds read low 0.983 | locus YBR021W, strain FUR4, active compounds read low 0.987 | locus YBR023C, strain chs3, active compounds read low 0.998 | locus YBR171W, strain sec66, active compounds read low 0.994 | locus YBR229C, strain ROT2, active compounds read low 0.991 | locus YBR231C, strain swc5, active compounds read low 0.999 | locus YBR279W, strain paf1, active compounds read low 1 | locus YCL011C, strain gbp2, active compounds read low 0.996 | locus YCL016C, strain dcc1, active compounds read low 0.998 | locus YCL029C, strain bik1, active compounds read low 0.965 | locus YCL061C, strain MRC1, active compounds read low 0.996 | locus YCL069W, strain vba3, active compounds read low 1.01 | locus YCR088W, strain abp1, active compounds read low 0.998 | locus YDL005C, strain med2, active compounds read low 1.01 | locus YDL035C, strain GPR1, active compounds read low 0.962 | locus YDL040C, strain nat1, active compounds read low 1.01 | locus YDL074C, strain BRE1, active compounds read low 1 | locus YDL101C, strain DUN1, active compounds read low 0.989 | locus YDL134C, strain PPH21, active compounds read low 0.99 | locus YDL185W, strain tfp1, active compounds read low 0.983 | locus YDL192W, strain arf1, active compounds read low 0.98 | locus YDR001C, strain nth1, active compounds read low 1 | locus YDR069C, strain doa4, active compounds read low 0.981 | locus YDR101C, strain arx1, active compounds read low 0.992 | locus YDR137W, strain rgp1, active compounds read low 0.925 | locus YDR150W, strain NUM1, active compounds read low 0.995 | locus YDR162C, strain NBP2, active compounds read low 0.999 | locus YDR195W, strain ref2 0.913 | locus YDR297W, strain sur2, active compounds read low 1 | locus YDR318W, strain mcm21, active compounds read low 0.978 | locus YDR334W, strain swr1, active compounds read low 1.02 | locus YDR335W, strain msn5, active compounds read low 1.01 | locus YDR388W, active compounds read low 0.974 | locus YDR392W, strain spt3, active compounds read low 0.975 | locus YDR502C, strain sam2, active compounds read low 0.984 | locus YEL003W, strain gim4, active compounds read low 0.995 | locus YEL037C, strain rad23, active compounds read low 1.01 | locus YEL061C, strain CIN8 (second series), active compounds read low 1.01 | locus YEL061C, strain CIN8, active compounds read low 1 | locus YER015W, strain faa2, active compounds read low 0.992 | locus YER016W, strain bim1, active compounds read low 1 | locus YER110C, active compounds read low 0.978 | locus YER111C, strain swi4, active compounds read low 1 | locus YER155C, strain BEM2 (second series), active compounds read low 0.998 | locus YER155C, strain BEM2, active compounds read low 1.01 | locus YER167W, strain BCK2, active compounds read low 0.98 | locus YFR010W, strain ubp6, active compounds read low 0.995 | locus YGL078C, strain dbp3, active compounds read low 0.988 | locus YGL086W, strain mad1, active compounds read low 0.99 | locus YGL167C, strain pmr1, active compounds read low 0.998 | locus YGL173C, strain kem1, active compounds read low 0.993 | locus YGL227W, strain vid30, active compounds read low 1 | locus YGL240W, strain doc1, active compounds read low 0.986 | locus YGL248W, strain PDE1, active compounds read low 0.991 | locus YGL253W, strain hxk2, active compounds read low 0.999 | locus YGR078C, strain PAC10, active compounds read low 0.993 | locus YGR135W, strain pre9, active compounds read low 0.982 | locus YGR229C, strain SMI1, active compounds read low 0.985 | locus YGR252W, strain gcn5, active compounds read low 0.957 | locus YHR013C, strain ard1, active compounds read low 0.904 | locus YHR027C, strain rpn1, active compounds read low 0.995 | locus YHR030C, strain SLT2, active compounds read low 1 and 1.04 | locus YHR079C, strain IRE1 (second series), active compounds read low 0.973 | locus YHR079C, strain IRE1, active compounds read low 1 | locus YHR094C, strain hxt1, active compounds read low 0.988 | locus YHR129C, strain ARP1, active compounds read low 0.997 | locus YHR142W, strain chs7, active compounds read low 0.996 | locus YHR200W, strain rpn10, active compounds read low 0.987 | locus YIL066C, strain RNR3, active compounds read low 0.971 | locus YIL073C, strain SPO22, active compounds read low 0.922 | locus YIL125W, strain kgd1, active compounds read low 1 | locus YIR030C, strain dcg1, active compounds read low 0.989 | locus YJL092W, strain hpr5, active compounds read low 0.998 | locus YJL095W, strain BCK1 (second series), active compounds read low 1 | locus YJL095W, strain BCK1, active compounds read low 1.03 and 1.04 | locus YJL115W, strain asf1, active compounds read low 0.995 | locus YJL134W, strain LCB3, active compounds read low 0.984 | locus YJL154C, strain vps35, active compounds read low 1 | locus YJL164C, strain tpk1, active compounds read low 0.953 | locus YJL166W, strain qcr8, active compounds read low 0.943 | locus YJL168C, strain set2, active compounds read low 0.977 | locus YJL187C, strain SWE1 (second series), active compounds read low 0.989 | locus YJL187C, strain SWE1, active compounds read low 1.01 | locus YJR043C, strain POL32, active compounds read low 0.997 | locus YJR066W, strain TOR1, active compounds read low 0.961
